The source of these data is PubChem BioAssay (NCATS).

Records with an inconclusive call do not appear. Activity calls are given as the source filed them. Unless noted, the call rests on the fitted dose curve; in most records, active means well fitted curve in the direction sought with a large enough effect; inconclusive means small, poorly fitted or top-dose-only effect, or another doubt; inactive means no such curve, though single readings can be large; an effect the other way counts as inactive or inconclusive.

For assay [1], the target named is Estrogen receptor (Homo sapiens) (UniProt P03372). Description: qHTS assay for small molecule antagonists of estrogen receptor alpha signaling (AID 588513; active means well fitted curve in the direction sought with a large enough effect in the signal ratio, with a control signal flat, not every such curve was filed as active; the % refers to the signal ratio; further: on the % scale 0 is the no-effect control and ±100 the full control effect). The gist of the method:
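Cells were plated at 5000/well and incubated 4 h at 37 C. Compounds were added as 1:2 dilution series, duplicates. 17-beta-estradiol (0.5nM final) was added for 18 h before CCF4 detection.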
In general terms: Quantitative high-throughput screening tests each substance at several concentrations.

Assay [2] shares this target. Description: qHTS assay for small molecule agonists of estrogen receptor alpha signaling (AID 588514; calls by dose curve;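 further: 0% = vehicle only and 100% = reference agonist; nearly all actives have a fitted effect of over 70% in size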). The gist of the method:
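EC50 and efficacy came from Hill fits of beta-lactamase reporter signal (CCF4 dye, 2 h at room temperature) scaled between DMSO and 20 nM 17-beta-estradiol. Agonist mode: HEK293 ER-alpha-UAS-bla cells in charcoal/dextran-stripped serum medium, 18 h compound exposure at 37 C.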

Assay [3] addresses Glucocorticoid receptor (Homo sapiens) (UniProt P04150). The experiment in a line: qHTS assay for small molecule agonists of glucocorticoid receptor signaling (AID 588532; active means well fitted curve in the direction sought with a large enough effect in the signal ratio, with a control signal flat; the % refers to the signal ratio;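 further: 100% = dexamethasone at 0.1 µM and 0% = DMSO only wells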). Particulars: HeLa MMTV-bla, beta-lactamase ratio, agonist, 18 h; stronger effect = higher value; percent of dexamethasone control, DMSO zero. The gist of the method:
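Using MMTV-bla HeLa cells in medium with 1% stripped FBS and 25 mM HEPES, compounds were titrated and incubated overnight-length (18 h). Beta-lactamase cleavage of CCF4 was quantified by dual-emission fluorescence.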

Assay [4] shares this target. Description: qHTS assay for small molecule antagonists of glucocorticoid receptor signaling (AID 588533; active means well fitted inhibition curve with a large enough effect in the signal ratio, with a control signal flat, not every such curve was filed as active; the % refers to the signal ratio;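 further: cells stimulated with 2 nM dexamethasone as agonist; on the % scale 0 is the no-effect control and ±100 the full control effect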). In a few lines: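 Antagonist-mode qHTS: compound titrations added to GRE-bla HeLa cells, then dexamethasone 2 nM final; 18 h, 37 C. CCF4 FRET fluorescence normalized to dexamethasone and DMSO; IC50 from Hill fit.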
A short description of assay [5]: qHTS assay for small molecule antagonists of peroxisome proliferator-activated receptor delta signaling (AID 588535; active means well fitted inhibition curve with a large enough effect in the signal ratio, with a control signal flat, not every such curve was filed as active; the % refers to the signal ratio;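 on max response: cells co-treated with a PPAR-delta agonist as stimulator during compound exposure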). Particulars: HEK293T PPARd-UAS-bla, beta-lactamase FRET ratio, 18 h; 460 nm channel. The gist of the method: (§1)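 Titrations were run on PPAR-delta-UAS-bla HEK293T cells in charcoal/dextran-stripped serum, incubated 18 h at 37 C. CCF4 fluorescence (460/530 nm) after 2 h RT; Hill equation yields IC50 and maximal response.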

In assay [6] the target is Peroxisome proliferator-activated receptor delta (Homo sapiens) (UniProt Q03181). The description is as above. The gist of the method: as §1
The nature of assay [7]: qHTS assay for small molecule agonists of retinoid X receptor alpha signaling (AID 588544; calls by dose curve;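 on activation: 0% = DMSO basal wells and 100% = reference agonist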). The conditions noted are these: HEK293T RXRa-UAS-bla, beta-lactamase reporter, 18 h; 530 nm emission.
Assay [8] addresses Retinoic acid receptor RXR-alpha (Homo sapiens) (UniProt P19793). The description is as above.
Assay [9] has as its target Thyroid hormone receptor beta (Homo sapiens) (UniProt P10828). The experiment in a line: qHTS assay for small molecule agonists of thyroid hormone receptor beta signaling (AID 588545; calls by dose curve;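 further: 0% = DMSO only and 100% = 10 nM T3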). The gist of the method: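 Compounds were tested as agonists in TR-UAS-bla-GripTite HEK 293 cells. After 18 hrs at 37 C, CCF4 substrate was added and fluorescence read after 2 hrs at room temperature.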

Assay [10] can be described thus: qHTS assay for small molecule antagonists of retinoid X receptor alpha signaling (AID 588546; active means well fitted inhibition curve with a large enough effect in the signal ratio, with a control signal flat, not every such curve was filed as active; the % refers to the signal ratio;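 further: cells stimulated with 9-cis-retinoic acid as agonist; on the % scale 0 is the no-effect control and ±100 the full control effect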). The conditions noted are these: HEK293T RXRa-UAS-bla, beta-lactamase ratio, antagonist mode; measured here: W530 green channel, cytotoxicity proxy. The gist of the method: (§2)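 Beta-lactamase reporter inhibition, read as CCF4 fluorescence ratio (ex 405, em 460/530 nm) after 2 h at RT. HEK293T UAS-bla cells, 2500/well, were stimulated with 9-cis-RA at 500 or 100 nM final alongside test compound for 18 h at 37 C.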

Assay [11] addresses Retinoic acid receptor RXR-alpha (Homo sapiens) (UniProt P19793). The assay is described as above. The conditions noted are these: HEK293T RXRa-UAS-bla, beta-lactamase ratio, antagonist mode. The gist of the method:
as §2

A short description of assay [12]: qHTS assay for small molecule activators of the nuclear factor-kappa B (NF-kB) signaling pathway (AID 651749; active means well fitted activation curve with a large enough effect in the signal ratio; the % refers to the signal ratio; further: series mostly up to about 77 µM; % of control where 0% means no effect). Particulars: NF-kB-bla ME-180 cells, beta-lactamase FRET ratio, 16 h; activation: stronger effect = higher value. The gist of the method:
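Activation measured after 16 hr compound treatment at 37C, 5% CO2, of 2,000 ME-180 cells/well stably expressing an NF-kB response element–driven beta-lactamase reporter, via FRET-disruption fluorescence.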

Assay [13] deals with Peroxisome proliferator-activated receptor alpha (Homo sapiens) (UniProt Q07869). Description: qHTS assay for small molecule agonists of the peroxisome proliferator-activated receptor alpha (PPARalpha) signaling pathway (AID 651778). Further: % of control where 0% means no effect. Particulars: PathHunter PPARalpha complementation, chemiluminescence, 6 h; max response: stronger effect = higher value. In a few lines:
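Chemiluminescence from complemented enzyme reported PPARalpha activation in cells after 6 hr of compound treatment at 37 C. The detection reagent was incubated for 60 min at room temperature, and compounds were scored as agonists.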

The nature of assay [14]: qHTS assay for small molecule agonists of the antioxidant response element (ARE) signaling pathway measured by Nrf2-dependant transcriptional activity - cell viability counter screen (AID 720653; active means well fitted curve in the direction sought with a large enough effect in the repeat runs; an effect the other way counts as inactive or inconclusive; further: on the % scale 0 is the no-effect control and ±100 the full control effect). Particulars: ARE-bla HepG2 viability, CellTiter-Glo ATP luminescence, 16 h; max response: stronger effect = lower value. In a few lines: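 Cytotoxicity counter screen: intracellular ATP quantified by CellTiter-Glo luminescence in the same ARE-bla HepG2 plates, after 16 h compound exposure and a 2 h beta-lactamase substrate step.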

A short description of assay [15]: qHTS assay for cell viability of HEK293 cells (AID 743288). Further: on the % scale 0 is the no-effect control and ±100 the full control effect; nearly all actives have a fitted effect of over 50% in size. The conditions noted are these: ATP luminescence (CellTiter-Glo), 18 h; max response: stronger effect = lower value. The gist of the method:
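Quantitative high-throughput screen: compounds were pinned onto parental HEK293 cells (2,000 per well) after a minimum 5 h settling at 37 C, incubated 18 h at 37 C, and intracellular ATP measured by luciferase luminescence.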

A short description of assay [16]: qHTS assay for cell viability of the p53RE-bla HCT-116 cell line (AID 743292). Further: on the % scale 0 is the no-effect control and ±100 the full control effect; nearly all actives have a fitted effect of over 55% in size. The gist of the method:
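CellSensor p53RE-bla HCT-116 cells, 4,000/well, preincubated 5 h at 37 C, then exposed to compounds in DMSO for 16 h at 37 C. Viability read as CellTiter-Glo luminescence (intracellular ATP) after 30 min at room temperature.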

Assay [17] concerns the target Nuclear receptor subfamily 1 group I member 2 (Rattus norvegicus) (UniProt Q9R1A7). Description: qHTS assay for small molecule activators of the rat pregnane X receptor (rPXR) signaling pathway (AID 651751; call rule not given here; further: 0% is about no effect). The conditions noted are these: rPXR reporter cells, luciferase (One-Glo), 24 h.
Assay [18] is described as follows: qHTS assay for small molecule activators of the human pregnane X receptor (PXR) signaling pathway (AID 720659; call rule not given here; further: 0% is about no effect).
Assay [19] in a line: qHTS assay for small molecule agonists of the antioxidant response element (ARE) signaling pathway measured by Nrf2-dependant transcriptional activity (AID 720636; active means well fitted curve in the direction sought with a large enough effect in the repeat runs; an effect the other way counts as inactive or inconclusive; further: % of control where 0% means no effect). The gist of the method: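 ARE-luc HepG2 cells carrying an Nrf2-responsive luciferase reporter were plated in medium with 1% dialyzed FBS, left 6 hr at 37 C to attach, then exposed to compound for 16 hr. Luciferase luminescence was read after ONE-Glo addition.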

Assay [20] can be described thus: qHTS assay for environmental chemicals that activate the Aryl hydrocarbon Receptor (AhR) signaling pathway (AID 651777). Further: % of control where 0% means no effect; nearly all actives have a fitted effect of over 15% in size. Particulars: 1A2-DRE human hepatoma cells, luciferase, 24 h; activation: stronger effect = higher value. In a few lines:
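Human hepatoma 1A2-DRE cells, stably carrying a dioxin response element and CYP1A2 promoter driving luciferase, were exposed to compounds for 24 hr at 37 C and 5% CO2. Luciferase signal was then read after 30 min One-Glo at room temperature.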

Chain of Thyroid hormone receptor beta (Homo sapiens) (P10828 whole entry, looked up): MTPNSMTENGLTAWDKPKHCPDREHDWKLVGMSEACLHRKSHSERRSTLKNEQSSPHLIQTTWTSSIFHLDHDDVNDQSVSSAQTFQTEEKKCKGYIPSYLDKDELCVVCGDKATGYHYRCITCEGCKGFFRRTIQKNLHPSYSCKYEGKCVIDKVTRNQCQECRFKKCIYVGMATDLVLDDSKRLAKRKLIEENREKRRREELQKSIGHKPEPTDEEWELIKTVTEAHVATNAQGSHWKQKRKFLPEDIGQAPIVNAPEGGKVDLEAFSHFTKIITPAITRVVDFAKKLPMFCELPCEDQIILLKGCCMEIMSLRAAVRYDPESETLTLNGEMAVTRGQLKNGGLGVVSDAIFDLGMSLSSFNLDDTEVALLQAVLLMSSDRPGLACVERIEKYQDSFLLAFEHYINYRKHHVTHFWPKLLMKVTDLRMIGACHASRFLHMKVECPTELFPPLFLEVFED
Chain of Estrogen receptor (Homo sapiens) (P03372 whole entry, looked up): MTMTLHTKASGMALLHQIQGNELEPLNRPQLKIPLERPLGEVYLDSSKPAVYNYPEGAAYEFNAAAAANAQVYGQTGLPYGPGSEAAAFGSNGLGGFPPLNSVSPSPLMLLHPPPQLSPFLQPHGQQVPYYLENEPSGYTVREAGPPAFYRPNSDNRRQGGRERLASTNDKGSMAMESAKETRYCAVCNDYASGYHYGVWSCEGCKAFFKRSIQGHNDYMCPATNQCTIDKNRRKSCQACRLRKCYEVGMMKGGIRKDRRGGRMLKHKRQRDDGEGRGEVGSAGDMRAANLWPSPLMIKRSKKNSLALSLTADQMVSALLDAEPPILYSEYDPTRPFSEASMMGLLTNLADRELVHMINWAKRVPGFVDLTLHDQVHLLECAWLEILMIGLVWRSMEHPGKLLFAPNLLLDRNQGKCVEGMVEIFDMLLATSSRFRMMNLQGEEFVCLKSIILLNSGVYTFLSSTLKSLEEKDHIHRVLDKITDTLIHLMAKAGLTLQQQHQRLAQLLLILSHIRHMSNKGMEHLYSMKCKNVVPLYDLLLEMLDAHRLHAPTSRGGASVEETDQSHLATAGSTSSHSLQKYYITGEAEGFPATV
Chain of Glucocorticoid receptor (Homo sapiens) (P04150 whole entry, looked up): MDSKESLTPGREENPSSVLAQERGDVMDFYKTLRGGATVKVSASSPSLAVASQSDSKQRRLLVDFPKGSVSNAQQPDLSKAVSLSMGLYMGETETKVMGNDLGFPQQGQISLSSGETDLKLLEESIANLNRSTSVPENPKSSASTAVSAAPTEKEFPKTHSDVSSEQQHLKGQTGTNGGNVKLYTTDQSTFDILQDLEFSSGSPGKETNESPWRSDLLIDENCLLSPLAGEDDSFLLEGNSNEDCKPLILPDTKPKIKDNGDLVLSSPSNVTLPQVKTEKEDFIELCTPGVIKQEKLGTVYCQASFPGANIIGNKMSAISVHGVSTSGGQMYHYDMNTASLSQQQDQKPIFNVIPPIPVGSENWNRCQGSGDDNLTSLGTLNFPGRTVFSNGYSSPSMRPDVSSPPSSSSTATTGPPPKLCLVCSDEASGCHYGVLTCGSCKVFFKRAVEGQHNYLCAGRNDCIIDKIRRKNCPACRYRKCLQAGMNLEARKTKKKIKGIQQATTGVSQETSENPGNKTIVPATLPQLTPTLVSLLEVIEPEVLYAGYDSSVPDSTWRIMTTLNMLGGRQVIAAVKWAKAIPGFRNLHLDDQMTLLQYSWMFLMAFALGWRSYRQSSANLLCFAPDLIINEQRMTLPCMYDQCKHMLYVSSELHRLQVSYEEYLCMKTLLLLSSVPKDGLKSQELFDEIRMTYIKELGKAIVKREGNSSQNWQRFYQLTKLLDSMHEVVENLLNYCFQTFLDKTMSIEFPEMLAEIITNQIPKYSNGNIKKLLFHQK
Chain of Peroxisome proliferator-activated receptor delta (Homo sapiens) (Q03181 whole entry, looked up): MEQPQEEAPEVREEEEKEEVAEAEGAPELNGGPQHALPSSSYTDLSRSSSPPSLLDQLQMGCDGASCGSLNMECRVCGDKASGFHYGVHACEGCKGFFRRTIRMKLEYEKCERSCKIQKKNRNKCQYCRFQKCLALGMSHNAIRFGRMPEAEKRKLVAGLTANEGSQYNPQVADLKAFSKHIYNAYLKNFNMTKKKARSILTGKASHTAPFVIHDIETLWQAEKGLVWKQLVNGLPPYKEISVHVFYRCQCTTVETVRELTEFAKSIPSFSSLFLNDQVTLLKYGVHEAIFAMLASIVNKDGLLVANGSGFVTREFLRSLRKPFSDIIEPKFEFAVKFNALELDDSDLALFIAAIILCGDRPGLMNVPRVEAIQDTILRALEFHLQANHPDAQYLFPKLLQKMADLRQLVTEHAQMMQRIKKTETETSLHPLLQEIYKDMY
Chain of Nuclear receptor subfamily 1 group I member 2 (Rattus norvegicus) (Q9R1A7 whole entry, looked up): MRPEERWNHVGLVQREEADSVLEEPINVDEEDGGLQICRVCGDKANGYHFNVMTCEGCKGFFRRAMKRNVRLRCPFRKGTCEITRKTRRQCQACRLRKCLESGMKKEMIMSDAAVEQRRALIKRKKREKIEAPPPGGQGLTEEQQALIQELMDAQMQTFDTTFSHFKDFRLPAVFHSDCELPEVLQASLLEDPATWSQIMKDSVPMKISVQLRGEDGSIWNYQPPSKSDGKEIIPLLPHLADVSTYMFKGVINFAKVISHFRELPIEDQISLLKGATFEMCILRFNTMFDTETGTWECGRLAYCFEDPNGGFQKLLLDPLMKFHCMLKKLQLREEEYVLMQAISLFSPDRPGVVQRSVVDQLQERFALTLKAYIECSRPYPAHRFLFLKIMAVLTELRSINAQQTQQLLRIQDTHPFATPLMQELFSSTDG
Chain of Retinoic acid receptor RXR-alpha (Homo sapiens) (P19793 whole entry, looked up): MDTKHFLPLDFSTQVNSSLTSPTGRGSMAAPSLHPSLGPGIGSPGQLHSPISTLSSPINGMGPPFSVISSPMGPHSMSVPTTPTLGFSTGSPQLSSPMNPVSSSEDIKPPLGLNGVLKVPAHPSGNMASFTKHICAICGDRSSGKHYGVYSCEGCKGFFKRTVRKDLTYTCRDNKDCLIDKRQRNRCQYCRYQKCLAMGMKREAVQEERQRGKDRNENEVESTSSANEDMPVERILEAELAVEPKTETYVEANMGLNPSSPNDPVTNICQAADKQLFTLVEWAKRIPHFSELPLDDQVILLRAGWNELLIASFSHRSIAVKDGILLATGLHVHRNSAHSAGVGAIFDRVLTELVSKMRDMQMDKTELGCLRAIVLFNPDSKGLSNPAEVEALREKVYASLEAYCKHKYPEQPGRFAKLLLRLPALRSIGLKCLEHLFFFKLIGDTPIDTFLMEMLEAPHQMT
Chain of Peroxisome proliferator-activated receptor alpha (Homo sapiens) (Q07869 whole entry, looked up): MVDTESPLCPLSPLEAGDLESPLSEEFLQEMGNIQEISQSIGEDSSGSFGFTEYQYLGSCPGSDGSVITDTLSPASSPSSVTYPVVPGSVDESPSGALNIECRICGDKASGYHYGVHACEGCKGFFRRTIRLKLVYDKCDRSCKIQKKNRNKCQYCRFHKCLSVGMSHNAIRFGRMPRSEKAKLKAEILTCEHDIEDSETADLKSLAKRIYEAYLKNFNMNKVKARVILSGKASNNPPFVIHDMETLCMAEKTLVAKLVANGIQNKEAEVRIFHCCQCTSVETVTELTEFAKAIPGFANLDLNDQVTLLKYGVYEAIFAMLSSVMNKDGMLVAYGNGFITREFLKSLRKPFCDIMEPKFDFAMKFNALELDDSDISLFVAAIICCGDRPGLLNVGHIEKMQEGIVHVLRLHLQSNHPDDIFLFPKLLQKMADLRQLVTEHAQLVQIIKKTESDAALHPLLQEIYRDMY

Consider `CC(C)(C)c1cccc(C(C)(C)C)c1O`, for which the Potency entry in assay [1], in assay [2], in assay [4], in assay [6], in assay [8] and in assay [9] was “inactive” each time. Further, the Potency result in assay [16] was “inactive”. For the same compound, the activation in [3] is -7.64% (inactive); in assay [12], -0.872% (inactive). The max response in [5] was -24.3%; in assay [7], -8.93%; in [10], -10.7%; in assay [11] it was -0.1% (inactive); in [13], -2.21% (inactive); in [14], -3.7% (inactive). The max response in [15] is 0.51% (inactive); in assay [17] it was 0.577% (inactive). The compound was classed as inactive in [18].
In the case of `Cc1cc(C)c(N)c(Cl)c1`, the Potency result in assay [1], in assay [2], in assay [4], in [6], in assay [8] and in assay [9] was “inactive” in each case. The Potency entry in assay [19] and in assay [16] was “inactive” each time. For the same compound, in assay [3], the activation was 5.1% (inactive). In addition, the max response is 24.2% in [5]; -1.71% in assay [7]; -1.91% (inactive) in [13]; 2.61% (inactive) in [14]; -10.1% (inactive) in assay [15]; -0.981% (inactive) in [17]. The call in assay [18] was inactive.
In the case of `C[Si]1(C)O[Si](C)(C)O[Si](C)(C)O[Si](C)(C)O[Si](C)(C)O1`, the Potency entry in assay [1], in assay [2], in assay [4], in assay [6], in assay [8] and in assay [9] was “inactive” each time. Moreover, the Potency entry in assay [16] was “inactive”. Further, the activation in [3] is 5.87% (inactive); in assay [12], -6.08% (inactive); in [20], 0.106% (inactive). Moreover, the max response in assay [5] is 5.15%; in assay [7], -18.1%; in assay [10] it was -10.4%; in assay [11] it was 2.84% (inactive); in assay [13], -3.04% (inactive); in assay [14] it was -13.9% (inactive). Also, the max response in assay [15] was -11.9% (inactive); in assay [17] it was -3.44% (inactive). Further, the compound was classed as inactive in [18].
With `C=CC(=O)OCC[N+](C)(C)C`, the Potency entry in assay [1], in [2], in assay [6], in assay [8] and in [9] was “inactive” throughout. The max response in assay [5] was 35.3%; in assay [7] it was 1.33%; in [10], 1.52%; in assay [11] it was 1.59% (inactive); in [13], -0.129% (inactive); in assay [14], 1.86% (inactive). In addition, the values for the max response in assay [15] and in assay [17] were -5.74% (inactive) and -0.896% (inactive), respectively. Moreover, the activation in assay [20] was 0.372% (inactive).
As for `C/C(=C\C(C)CC(C)CC(C)C)C1CC(=O)OC1=O` (stereo not drawn), the Potency result in assay [1], in assay [2], in assay [6], in assay [8], in assay [9] and in [19] was “inactive” in each case. For the same compound, the Potency result in [16] is “inactive”. Also, the values for the activation in assay [3], in assay [12] and in assay [20] were -4.02% (inactive), -0.74% (inactive) and 1.33% (inactive), respectively. Besides, the max response in assay [5] is 29.8%; in assay [7], 7.08%; in assay [10], -6.65%; in [11], 4.94% (inactive); in assay [13], -0.902% (inactive); in assay [14] it was -17.9% (inactive). The max response in assay [15] was -7.26% (inactive); in [17] it was 3.67% (inactive). In assay [18], the compound was called inactive.
As to `CC(C)CCCCCOC(=O)CS`, the Potency result in assay [1], in [2], in [4], in assay [8], in [9] and in [19] was “inactive” throughout. Also, in assay [16], the Potency entry is “inactive”. Besides, the values for the activation in assay [3] and in assay [12] were 5.28% (inactive) and 3.32% (inactive), respectively. In addition, the max response in [7] is -0.354%; in [10], -2.29%; in assay [11] it was -5.77% (inactive); in [13] it was 0.461% (inactive); in assay [14], -0.966% (inactive); in assay [15] it was -8.32% (inactive). Besides, the max response in [17] was -1.37% (inactive). Besides, in [18], the call was inactive.
